Source: PubChem (National Center for Advancing Translational Sciences (NCATS))
GLP1R cytotox: cytotoxic in the GLP-1 receptor inverse agonist counter-screen; HEK293 cAMP-luciferase reporter cells, luminescence, 24 h; Potency, µM (highest dose often 38.3 µM), without a hit: at the highest dose activity change, negative = inhibition, usual class: inhibitors; 410,000 compounds, 0.13% hits;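 also: loss of luciferase light is scored as toxicity; % is scaled to controls: 0 for no effect and ±100 for the full control effect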
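Here, cytotoxicity is scored as loss of luminescence. The MLSMR collection was tested on cells seeded in medium containing 10% Nu serum, with a 24 hr compound exposure preceded by 12 hours of culture.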
GLP1R ag: agonists of human GLP-1 receptor; 380,000 compounds, 0.007% hits; Potency, µM (highest dose often 45.6 µM), for the others: at the top dose activation, usual class: activators; HEK293 GLP-1R CRE-luciferase, luminescence, 4-6 h; cells express a hypersensitive GLP-1R form; AID 624172; P43220; also: % of control where 0% means no effect
PTHR1 agonist: PTHR1 (human) receptor agonism; Potency, µM (doses to about 115 µM), without a hit: at the highest dose activation, actives largely listed as activators; 410,000 compounds, 0.075% hits; Q03431; AID 743266; HEK293 GP2 PTHR1 cells, GloSensor cAMP luminescence, 1 h; also: nearly all actives have a fitted effect of over 55% in size
Target sequence (Q03431 whole entry, looked up): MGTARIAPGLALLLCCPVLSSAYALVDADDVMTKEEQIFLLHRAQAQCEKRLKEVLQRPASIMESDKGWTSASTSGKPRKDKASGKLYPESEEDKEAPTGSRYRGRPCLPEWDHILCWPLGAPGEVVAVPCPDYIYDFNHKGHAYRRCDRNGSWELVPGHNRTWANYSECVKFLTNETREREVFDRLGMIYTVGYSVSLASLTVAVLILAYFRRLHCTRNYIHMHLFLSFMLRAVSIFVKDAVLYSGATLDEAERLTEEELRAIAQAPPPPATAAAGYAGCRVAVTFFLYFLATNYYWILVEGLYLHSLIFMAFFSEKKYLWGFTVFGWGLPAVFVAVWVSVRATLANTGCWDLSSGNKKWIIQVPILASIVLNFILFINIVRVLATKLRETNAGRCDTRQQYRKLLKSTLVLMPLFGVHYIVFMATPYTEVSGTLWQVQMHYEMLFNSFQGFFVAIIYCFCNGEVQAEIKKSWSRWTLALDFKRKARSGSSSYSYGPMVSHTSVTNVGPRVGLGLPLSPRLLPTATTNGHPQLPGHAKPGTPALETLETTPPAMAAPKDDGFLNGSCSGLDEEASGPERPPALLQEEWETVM
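HEK-293-derived GP2 cells expressing PTHR1 and a GloSensor cAMP reporter, 3,000/well, plated overnight, given luciferin plus IBMX (each 0.5 mM as added) for 1 h at 37 °C, then compound for 1 h at 37 °C. Luminescence was read after 15 min at room temperature.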
GLP-1R inv ag: acts as inverse agonist at human GLP-1 receptor; P43220; HEK293 GLP-1R CRE-luciferase, luminescence, 24 h; GLP-1R form is constitutively active; Potency, µM (doses to about 38.3 µM), inactives show at the top dose activity change, negative = inhibition, most hits filed as inhibitors; 410,000 compounds, 1.6% hits; AID 624417; also: % is scaled to controls: 0 for no effect and ±100 for the full control effect; nearly all actives have a fitted effect of over 55% in size
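HEK293 cells stably co-expressing constitutively active GLP-1R and a cAMP-responsive luciferase reporter were seeded in DMEM with 10% Nu serum, given compounds after 12 h, and incubated 24 h at 37 deg C. Luminescence was then read.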
* hit, by the source's call; i = inactive; ? = inconclusive; / = no result given; [ ] = dose if it differs, or a comment. Only some compounds are listed: those with a hit (about 1.7% of all), similar ones and a draw of the others. Calls follow the shape of the dose curve; as a rule, active = well fitted curve in the direction sought with a large enough effect; inconclusive = small, poorly fitted or top-dose-only effect, or another doubt; inactive = no such curve, though single readings can be large; an effect the other way counts as inactive or inconclusive. Potency is read from the fitted curve at half-maximal effect.

SMILES	GLP1R cytotox	GLP1R ag	PTHR1 agonist	GLP-1R inv ag
CC1CCN(C(=S)c2cn(Cc3ccccc3F)c3ccccc23)CC1	-23%	-1%	-15%	10µM*
CC(C)C[C@H](NC(=O)c1[nH]cnc1C(=O)N[C@@H](C)c1ccccc1)C(=O)OCc1ccccc1	-13%	-1%	-22%	4.5µM*
COc1ccc(C(=O)N[C@H](C(=O)Nc2nc3c(s2)CCCC3)C(C)C)cc1	-4%	11%	i	?
C/C(=C(/CCOC(=O)c1ccccc1)SS/C(CCOC(=O)c1ccccc1)=C(\C)N(C=O)Cc1cnc(C)nc1N)N(C=O)Cc1cnc(C)nc1N	/	-4%	/	/
COc1ccc(OC)c(C2N=C(N)Nc3nc4ccccc4n32)c1 (configuration not stated)	0%	-2%	-18%	0%
CCN(C(=O)CSc1nc(-c2ccc(C(C)C)cc2)no1)c1ccccc1	3%	/	-51%	11µM*
COc1cccc(/C=C/c2onc(C)c2S(=O)(=O)N2CCC(C(=O)N3CCC(C)CC3)CC2)c1	-3%	/	-2%	12%
CCCN(CCC)C(=O)C(CCC(=O)OCCCN1CCN(CCOC(=O)Cc2c(C)n(C(=O)c3ccc(Cl)cc3)c3ccc(OC)cc23)CC1)NC(=O)c1ccccc1 (configuration not stated)	/	0%	/	/
Cc1ccc(NS(=O)(=O)c2ccc(NC(=O)C(C)Sc3ccc(Cl)cc3)cc2)c(C)c1 (configuration not stated)	12%	2%	-16%	10µM*
CC(C)(C)c1ccc(OCCC(=O)Nc2cccc(S(=O)(=O)N3CCCC3)c2)cc1	?	-1%	-22%	?
COc1ccc([C@H]2CC(=O)C=C(c3ccc(Cl)cc3C)C2)cc1	-5%	6%	-17%	-2%
Cc1ccc(S(=O)(=O)c2ccc([N+](=O)[O-])o2)cc1	5.6µM*	-21%	-37%	?
CC(C)OC(=O)CSc1nc(Cc2ccccc2)nc2ccccc12	4%	15%	-34%	13µM*
COc1ccc(OCCSc2nnc(CCNC(=O)c3ccc(Cl)c(Cl)c3)n2C)cc1	4%	12%	i	10µM*
CCOCCCNC(=O)c1cc(Sc2ccc(C)cc2)nc2ccccc12	1%	9%	-30%	10µM*
c1ccc(C2=NNC(c3ccco3)=Nc3ccccc32)cc1	3%	0%	-21%	?
Cc1ccc(Cn2c3ccccc3c3cnn(CC(=O)N4CCCCCC4)c(=O)c32)cc1	4%	/	-11%	-3%
Cc1cc(C)cc(Oc2nc(-c3ccccc3)cc(C)c2S(C)(=O)=O)c1	-10%	3%	-17%[57.5 µM]	4.5µM*
CC(C)(NS(=O)(=O)OCC(Cl)(Cl)Cl)c1ccccc1	8%	1%	-7%	?
CCOc1ccc(NC(=O)C2CCC(CNS(=O)(=O)c3ccc4c(c3)CCCC(=O)N4)CC2)cc1 (configuration not stated)	2%	/	i	8%
O=C(N/N=C1\CCCc2c1[nH]c1ccc(Cl)cc21)c1ccncc1	?	0%	-10%	7.1µM*
CCn1ncc(Br)c1C(=O)Nc1ccn(C23CC4CC(CC(C4)C2)C3)n1	8%	15%	-32%	7.9µM*
Cc1cccc(C(=O)N[C@H](C(=O)Nc2cc(S(=O)(=O)N3CCCCC3)ccc2C)C(C)C)c1	-6%	-4%	i	10µM*
COc1ccc(CCNc2ncnc3c2c(-c2ccccc2)cn3-c2ccc(F)cc2)cc1OC	-5%	/	-2%	?
O[C@@H]1CN(CC2CCCCC2)[C@@H](c2ccccc2)C[C@H]1n1cc(-c2ccc(F)cc2)nn1	?	-1%	-41%	4µM*
SMILES	GLP1R cytotox	GLP1R ag	PTHR1 agonist	GLP-1R inv ag
CCc1ccc(-n2cnc3cc(C(=O)NCc4ccc(C)cc4)ccc32)cc1	13%	/	-38%	?
Cc1cc(Cl)cc(Cl)c1OCCOc1cccc2cccnc12	-24%	1%	-32%[57.5 µM]	8.9µM*
CC(Sc1ccc(Cl)cc1)C(=O)NCC(c1ccco1)N1CCCCC1 (configuration not stated)	-4%	-5%	i	11µM*
CCC(=O)N1CCCc2cc(S(=O)(=O)N3CCC(C(=O)Nc4ccc(F)c(F)c4)CC3)ccc21	-24%	/	-62%	11µM*
Cc1cccc(CNC(=O)CN2C(=O)C3CCCCN3c3ccc(C(=O)N4CCCC4)cc32)c1 (configuration not stated)	-9%	/	i	15%
NC(=O)C1CCN(C(=O)COc2ccc3ccccc3c2Br)CC1	-4%	-6%	-24%	4%
CC(=O)Nc1ccc(S(=O)(=O)N2CC3(C)CC2CC(C)(C)C3)cc1 (configuration not stated)	-6%	9%	i	?
O=C(Nc1ccccn1)c1onc2c1CCCC2	20%	-32%	-26%	2.5µM*
O=C(CCSCc1cccc(Cl)c1)NCc1ccc(F)cc1Cl	2%	/	0%	?
O=C(N/N=C\c1ccncc1)c1ccccc1O	18%	0%	-9%	-6%
O=C(c1ccc2c(c1)N(Cc1cccc(Cl)c1)C(=O)c1ccccc1S2)N1CCOCC1	-24%	/	-60%	-16%
CCC(=O)c1ccc2c(c1)N(CCCN1CCN(CCO)CC1)c1ccccc1S2	/	13%	/	/
Cc1ccc(NC2CCCN(C(=O)CCn3nccc3C)C2)cc1C (configuration not stated)	7%	2%	-24%	-17%
Cc1ccc(CNc2ccc(-c3nc(-c4ccccn4)no3)cc2[N+](=O)[O-])cc1	3%	/	-3%	6%
CCOC(=O)N1CCN(S(=O)(=O)c2ccc(C(=O)N(CCN(C)C)c3nc4ccc(Cl)cc4s3)cc2)CC1	0%	-3%	-15%	8.9µM*
COc1ccc(-c2oc3ccccc3c(=O)c2OC(C)=O)cc1	5%[0.307 µM]	-12%	i	5%[0.307 µM]
CCOc1ccc(C(=O)C(C)OC(=O)C2CCN(c3ccc(C(F)(F)F)cn3)CC2)cc1 (configuration not stated)	1%	12%	-35%	8.9µM*
Cc1ccc(NC(=O)C2CCN(S(=O)(=O)c3cccc4nonc34)CC2)c(Cl)c1	-7%	1%	-2%	11%
Cc1ccc(S(=O)(=O)NCCC(=O)NNC(=O)c2ccccc2O)cc1C	3%	-3%	i	-26%
COc1ccc(-c2csc(N(CCCN(C)C)C(=O)c3ccc(C)cc3)n2)cc1	-22%	2%	-22%	4µM*
CC1(C(=O)NCc2ccc(F)c(F)c2)Cc2c(-c3cccc(C(F)(F)F)c3)ccnc2O1 (configuration not stated)	-23%	-1%	-44%	10µM*
Cc1ccccc1NC(=O)Cn1c(=O)n(Cc2ccc3c(c2)OCO3)c(=O)c2ccc(C(=O)NC3CCCCC3)cc21	-2%	12%	i	4%
Cn1c(=O)cc(OCC(=O)N2CCN(c3ccc(F)cc3)CC2)c2ccccc21	-12%	3%	-13%	-21%
COc1ccc(COC(=O)c2ccc(Cl)c(S(=O)(=O)N3CC(C)OC(C)C3)c2)cc1 (configuration not stated)	5%	4%	-32%	8.9µM*
